Tests used:
Test in all cases: DAPPL (digital affinity profiling via proximity ligation, sequencing); 10 mM Tris-HCl pH 7.5, 50 mM NaCl, 1 mM DTT, 4% glycerol, room temperature, 30 min; GST-TFs on glutathione beads, 16-mer random dsDNA library, 0.1% formaldehyde crosslink after washing; high values mean tight binding
[1] = target: T1, FEV (Homo sapiens, UniProt Q99581 1-238); settings: protein: recombinant; tags: N-terminal GST; dsDNA, one strand shown
T1 sequence: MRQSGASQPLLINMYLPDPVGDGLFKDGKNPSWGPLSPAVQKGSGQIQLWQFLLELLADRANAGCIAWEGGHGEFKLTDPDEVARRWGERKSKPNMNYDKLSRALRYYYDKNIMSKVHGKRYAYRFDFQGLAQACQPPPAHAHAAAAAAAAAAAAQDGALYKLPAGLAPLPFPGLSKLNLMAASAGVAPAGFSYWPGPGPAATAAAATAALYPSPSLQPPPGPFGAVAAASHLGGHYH
How it was run: (§1)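 Binding signal is given per hexamer as its read frequency for a factor divided by its frequency in the tag-only sample. GST-fused human transcription factors were expressed in yeast, captured on glutathione beads, barcoded with DNA and pooled with that sample, then incubated with 200 nmole of a 16-mer random double-stranded DNA library in Tris/NaCl/DTT/glycerol buffer for 30 min at room temperature. The pools were then washed, crosslinked, proximity-ligated, amplified by PCR and sequenced on an Illumina NextSeq500.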

[2] = target: ETV5 (Homo sapiens, UniProt P41161 1-510); settings: protein: recombinant; tags: N-terminal GST; dsDNA, one strand shown
How it was run: as §1

[3] = target: HSF1 (Homo sapiens, UniProt Q00613 1-529); settings: protein: recombinant; tags: N-terminal GST; chain copies: 3; dsDNA, one strand shown
How it was run: as §1

[4] = target: T2, SPIC (Homo sapiens, UniProt Q8N5J4 1-248); settings: protein: recombinant; tags: N-terminal GST; dsDNA, one strand shown
T2 sequence: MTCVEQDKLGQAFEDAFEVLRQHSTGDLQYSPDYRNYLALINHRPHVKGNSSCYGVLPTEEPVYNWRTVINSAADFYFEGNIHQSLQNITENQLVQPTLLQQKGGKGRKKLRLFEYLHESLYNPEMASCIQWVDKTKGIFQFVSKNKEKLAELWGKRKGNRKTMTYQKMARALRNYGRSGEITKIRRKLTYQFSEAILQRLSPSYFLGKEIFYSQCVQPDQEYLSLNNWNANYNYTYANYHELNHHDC
How it was run: as §1

[5] = target: ELF4 (Homo sapiens, UniProt Q99607 1-663); settings: protein: recombinant; tags: N-terminal GST; dsDNA, one strand shown
How it was run: as §1

[6] = target: T3, ELK4 (Homo sapiens, UniProt P28324-2 1-405); settings: protein: recombinant; tags: N-terminal GST; dsDNA, one strand shown
T3 sequence: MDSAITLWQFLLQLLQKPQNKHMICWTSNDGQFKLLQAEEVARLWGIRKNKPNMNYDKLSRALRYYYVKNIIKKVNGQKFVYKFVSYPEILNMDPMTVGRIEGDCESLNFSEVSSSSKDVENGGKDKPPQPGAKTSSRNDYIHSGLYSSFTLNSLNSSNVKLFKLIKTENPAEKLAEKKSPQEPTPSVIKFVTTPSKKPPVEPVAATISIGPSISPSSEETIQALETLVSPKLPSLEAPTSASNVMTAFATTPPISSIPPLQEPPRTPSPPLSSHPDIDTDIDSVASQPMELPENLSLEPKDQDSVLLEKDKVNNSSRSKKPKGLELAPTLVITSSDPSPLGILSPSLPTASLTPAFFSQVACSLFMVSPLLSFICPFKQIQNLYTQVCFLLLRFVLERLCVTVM
How it was run: as §1

[7] = target: T4, ETV2 (Homo sapiens, UniProt O00321 1-342); settings: protein: recombinant; tags: N-terminal GST; dsDNA, one strand shown
T4 sequence: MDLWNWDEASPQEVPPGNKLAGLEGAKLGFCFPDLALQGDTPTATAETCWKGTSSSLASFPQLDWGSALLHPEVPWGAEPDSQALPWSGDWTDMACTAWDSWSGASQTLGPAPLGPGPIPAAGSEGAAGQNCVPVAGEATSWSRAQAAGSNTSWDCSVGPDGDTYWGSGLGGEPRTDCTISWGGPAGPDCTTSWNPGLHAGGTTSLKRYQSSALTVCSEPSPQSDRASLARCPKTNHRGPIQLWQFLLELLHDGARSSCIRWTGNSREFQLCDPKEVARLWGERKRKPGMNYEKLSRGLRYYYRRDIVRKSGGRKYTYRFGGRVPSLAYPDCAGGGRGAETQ
How it was run: as §1

[8] = target: T5, ELF3 (Homo sapiens, UniProt P78545 1-371); settings: protein: recombinant; tags: N-terminal GST; dsDNA, one strand shown
T5 sequence: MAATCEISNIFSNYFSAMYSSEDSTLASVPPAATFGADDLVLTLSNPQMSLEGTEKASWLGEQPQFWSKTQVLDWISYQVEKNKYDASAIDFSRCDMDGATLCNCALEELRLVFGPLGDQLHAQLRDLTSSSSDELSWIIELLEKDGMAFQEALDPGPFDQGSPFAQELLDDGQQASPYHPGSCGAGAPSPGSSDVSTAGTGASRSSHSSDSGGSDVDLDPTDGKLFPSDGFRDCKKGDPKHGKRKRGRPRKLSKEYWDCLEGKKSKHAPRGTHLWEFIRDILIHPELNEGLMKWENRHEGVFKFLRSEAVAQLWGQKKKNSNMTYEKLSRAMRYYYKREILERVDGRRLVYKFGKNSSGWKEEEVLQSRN
How it was run: as §1

[9] = target: CRX (Homo sapiens, UniProt O43186 1-299); settings: protein: recombinant; tags: N-terminal GST; dsDNA, one strand shown
How it was run: as §1

[10] = target: ETV1 (Homo sapiens, UniProt P50549 1-477); settings: protein: recombinant; tags: N-terminal GST; dsDNA, one strand shown
How it was run: as §1

[11] = target: T6, ERF (Homo sapiens, UniProt P50548 1-548); settings: protein: recombinant; tags: N-terminal GST; dsDNA, one strand shown
T6 sequence: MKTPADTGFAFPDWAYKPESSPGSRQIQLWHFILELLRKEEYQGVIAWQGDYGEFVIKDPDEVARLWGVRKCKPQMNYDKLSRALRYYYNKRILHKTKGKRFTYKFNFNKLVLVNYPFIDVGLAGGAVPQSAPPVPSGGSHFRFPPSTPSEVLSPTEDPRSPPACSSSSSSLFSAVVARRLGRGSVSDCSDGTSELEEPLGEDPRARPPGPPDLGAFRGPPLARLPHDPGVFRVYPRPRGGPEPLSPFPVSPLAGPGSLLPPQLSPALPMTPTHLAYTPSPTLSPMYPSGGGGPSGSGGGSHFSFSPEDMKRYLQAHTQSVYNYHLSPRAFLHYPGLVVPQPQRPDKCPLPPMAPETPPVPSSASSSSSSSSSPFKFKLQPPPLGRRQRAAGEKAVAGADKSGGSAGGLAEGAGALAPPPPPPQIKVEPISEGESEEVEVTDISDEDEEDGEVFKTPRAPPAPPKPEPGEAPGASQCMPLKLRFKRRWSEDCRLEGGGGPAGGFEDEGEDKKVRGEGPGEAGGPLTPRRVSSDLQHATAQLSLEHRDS
How it was run: as §1

[12] = target: T7, ETV3L (Homo sapiens, UniProt Q6ZN32 1-361); settings: protein: recombinant; tags: N-terminal GST; dsDNA, one strand shown
T7 sequence: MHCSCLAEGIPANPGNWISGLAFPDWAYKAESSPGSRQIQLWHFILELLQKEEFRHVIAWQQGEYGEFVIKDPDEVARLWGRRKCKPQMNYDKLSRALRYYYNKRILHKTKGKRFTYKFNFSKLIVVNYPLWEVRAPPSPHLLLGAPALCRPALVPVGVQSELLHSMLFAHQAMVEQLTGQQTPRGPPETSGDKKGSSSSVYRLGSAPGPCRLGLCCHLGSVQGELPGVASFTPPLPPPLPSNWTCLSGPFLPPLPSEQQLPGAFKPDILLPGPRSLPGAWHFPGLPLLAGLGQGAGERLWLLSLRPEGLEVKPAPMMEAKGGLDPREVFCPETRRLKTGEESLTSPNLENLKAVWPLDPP
How it was run: as §1

[13] = target: T8, ETS2 (Homo sapiens, UniProt P15036 1-469); settings: protein: recombinant; tags: N-terminal GST; dsDNA, one strand shown
T8 sequence: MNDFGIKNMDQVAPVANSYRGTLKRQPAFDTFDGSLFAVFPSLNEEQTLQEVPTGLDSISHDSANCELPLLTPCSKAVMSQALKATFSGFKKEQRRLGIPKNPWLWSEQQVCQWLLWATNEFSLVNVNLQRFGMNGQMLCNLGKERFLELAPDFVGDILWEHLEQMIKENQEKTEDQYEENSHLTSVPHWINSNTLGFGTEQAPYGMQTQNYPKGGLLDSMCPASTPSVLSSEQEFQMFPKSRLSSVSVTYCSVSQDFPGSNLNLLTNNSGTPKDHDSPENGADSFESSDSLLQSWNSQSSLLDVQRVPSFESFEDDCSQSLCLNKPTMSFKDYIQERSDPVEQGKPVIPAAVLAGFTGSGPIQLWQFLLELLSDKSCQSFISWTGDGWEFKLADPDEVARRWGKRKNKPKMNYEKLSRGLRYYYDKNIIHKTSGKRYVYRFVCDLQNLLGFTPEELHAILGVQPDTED
How it was run: as §1

[14] = target: T9, SPDEF (Homo sapiens, UniProt O95238 1-335); settings: protein: recombinant; tags: N-terminal GST; dsDNA, one strand shown
T9 sequence: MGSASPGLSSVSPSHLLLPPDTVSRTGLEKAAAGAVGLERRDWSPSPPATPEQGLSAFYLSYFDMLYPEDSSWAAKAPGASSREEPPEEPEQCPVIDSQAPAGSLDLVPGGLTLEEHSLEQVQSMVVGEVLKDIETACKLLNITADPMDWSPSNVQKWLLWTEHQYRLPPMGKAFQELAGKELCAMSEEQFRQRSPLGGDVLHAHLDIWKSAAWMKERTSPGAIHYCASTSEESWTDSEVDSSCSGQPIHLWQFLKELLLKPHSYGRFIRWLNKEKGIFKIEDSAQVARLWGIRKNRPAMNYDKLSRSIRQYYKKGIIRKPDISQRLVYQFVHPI
How it was run: as §1

[15] = target: T10, ETV7 (Homo sapiens, UniProt Q9Y603 1-341); settings: protein: recombinant; tags: N-terminal GST; dsDNA, one strand shown
T10 sequence: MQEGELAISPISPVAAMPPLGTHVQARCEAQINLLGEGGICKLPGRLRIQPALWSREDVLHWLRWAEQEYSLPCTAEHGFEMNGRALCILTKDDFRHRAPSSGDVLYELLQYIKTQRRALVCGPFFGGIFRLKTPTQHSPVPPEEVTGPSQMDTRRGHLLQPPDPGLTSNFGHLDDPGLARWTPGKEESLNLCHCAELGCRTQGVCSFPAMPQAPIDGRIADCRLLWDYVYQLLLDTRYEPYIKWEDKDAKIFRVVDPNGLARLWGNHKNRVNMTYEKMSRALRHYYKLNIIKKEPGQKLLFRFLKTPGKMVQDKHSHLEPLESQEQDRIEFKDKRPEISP
How it was run: as §1

[16] = target: T11, ELF5 (Homo sapiens, UniProt Q9UKW6-2 1-255); settings: protein: recombinant; tags: N-terminal GST; dsDNA, one strand shown
T11 sequence: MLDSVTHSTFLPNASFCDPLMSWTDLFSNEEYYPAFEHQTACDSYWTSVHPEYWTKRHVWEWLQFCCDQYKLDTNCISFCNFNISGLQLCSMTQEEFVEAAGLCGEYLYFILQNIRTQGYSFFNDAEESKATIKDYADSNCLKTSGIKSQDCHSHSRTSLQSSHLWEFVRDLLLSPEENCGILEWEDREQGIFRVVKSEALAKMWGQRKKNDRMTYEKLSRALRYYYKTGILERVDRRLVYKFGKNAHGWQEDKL
How it was run: as §1

[17] = target: T12, ETV3 (Homo sapiens, UniProt P41162-2 1-143); settings: protein: recombinant; tags: N-terminal GST; dsDNA, one strand shown
T12 sequence: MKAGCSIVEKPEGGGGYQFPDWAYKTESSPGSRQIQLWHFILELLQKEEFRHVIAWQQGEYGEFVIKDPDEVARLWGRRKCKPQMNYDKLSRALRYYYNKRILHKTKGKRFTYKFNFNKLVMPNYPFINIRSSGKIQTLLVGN
How it was run: as §1

[18] = target: ETV6 (Homo sapiens, UniProt P41212 1-452); settings: protein: recombinant; tags: N-terminal GST; dsDNA, one strand shown
How it was run: as §1

CRX, sequence (O43186 whole entry): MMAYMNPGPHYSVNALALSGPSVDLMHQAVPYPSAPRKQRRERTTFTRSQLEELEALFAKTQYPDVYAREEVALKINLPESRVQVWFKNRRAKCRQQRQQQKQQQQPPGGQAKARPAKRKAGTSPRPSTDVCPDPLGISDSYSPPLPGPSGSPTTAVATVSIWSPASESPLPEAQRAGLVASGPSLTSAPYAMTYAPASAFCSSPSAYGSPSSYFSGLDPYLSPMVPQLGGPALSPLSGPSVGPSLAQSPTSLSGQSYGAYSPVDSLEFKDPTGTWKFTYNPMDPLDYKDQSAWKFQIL
ETV6, sequence (P41212 whole entry): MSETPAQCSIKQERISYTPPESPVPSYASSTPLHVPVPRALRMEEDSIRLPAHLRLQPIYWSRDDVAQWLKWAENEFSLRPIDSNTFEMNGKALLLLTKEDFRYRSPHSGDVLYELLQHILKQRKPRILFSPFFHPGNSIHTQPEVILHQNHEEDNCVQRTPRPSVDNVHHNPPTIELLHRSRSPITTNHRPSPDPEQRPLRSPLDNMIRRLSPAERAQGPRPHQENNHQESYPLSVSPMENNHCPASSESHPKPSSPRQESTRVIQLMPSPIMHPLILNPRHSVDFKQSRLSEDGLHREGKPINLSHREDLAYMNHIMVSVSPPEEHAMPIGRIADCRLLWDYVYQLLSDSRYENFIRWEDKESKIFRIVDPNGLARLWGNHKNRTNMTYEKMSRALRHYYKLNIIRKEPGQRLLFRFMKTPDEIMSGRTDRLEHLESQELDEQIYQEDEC
ELF4, sequence (Q99607 whole entry): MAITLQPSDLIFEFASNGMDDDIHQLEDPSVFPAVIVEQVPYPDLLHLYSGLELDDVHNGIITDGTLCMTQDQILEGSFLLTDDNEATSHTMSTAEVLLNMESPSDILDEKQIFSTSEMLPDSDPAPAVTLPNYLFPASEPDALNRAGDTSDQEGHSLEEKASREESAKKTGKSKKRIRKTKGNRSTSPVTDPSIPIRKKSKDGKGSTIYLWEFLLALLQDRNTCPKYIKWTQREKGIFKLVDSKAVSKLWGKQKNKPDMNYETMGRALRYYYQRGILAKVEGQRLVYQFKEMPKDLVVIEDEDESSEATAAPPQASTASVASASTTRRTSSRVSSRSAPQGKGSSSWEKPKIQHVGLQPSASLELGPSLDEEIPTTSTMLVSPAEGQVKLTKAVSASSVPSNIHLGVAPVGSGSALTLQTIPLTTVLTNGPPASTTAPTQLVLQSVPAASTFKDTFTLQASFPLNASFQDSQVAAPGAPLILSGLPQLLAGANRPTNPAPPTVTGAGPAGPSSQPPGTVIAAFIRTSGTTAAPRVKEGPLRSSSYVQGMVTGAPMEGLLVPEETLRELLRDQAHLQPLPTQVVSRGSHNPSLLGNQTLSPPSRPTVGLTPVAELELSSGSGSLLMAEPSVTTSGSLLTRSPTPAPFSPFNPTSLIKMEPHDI
ETV5, sequence (P41161 whole entry): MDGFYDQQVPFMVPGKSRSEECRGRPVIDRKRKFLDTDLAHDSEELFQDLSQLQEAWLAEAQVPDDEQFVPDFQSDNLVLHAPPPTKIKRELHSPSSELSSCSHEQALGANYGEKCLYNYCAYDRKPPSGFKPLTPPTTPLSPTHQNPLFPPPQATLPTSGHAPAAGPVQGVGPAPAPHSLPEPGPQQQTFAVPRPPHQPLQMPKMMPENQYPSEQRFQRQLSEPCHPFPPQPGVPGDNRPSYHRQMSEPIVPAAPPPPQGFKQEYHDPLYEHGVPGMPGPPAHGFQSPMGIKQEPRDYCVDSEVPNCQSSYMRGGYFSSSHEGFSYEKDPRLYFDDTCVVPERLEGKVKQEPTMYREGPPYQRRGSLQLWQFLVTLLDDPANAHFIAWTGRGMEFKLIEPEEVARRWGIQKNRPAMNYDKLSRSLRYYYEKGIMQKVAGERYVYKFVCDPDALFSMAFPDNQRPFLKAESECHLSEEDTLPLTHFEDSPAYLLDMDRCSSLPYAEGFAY
ETV1, sequence (P50549 whole entry): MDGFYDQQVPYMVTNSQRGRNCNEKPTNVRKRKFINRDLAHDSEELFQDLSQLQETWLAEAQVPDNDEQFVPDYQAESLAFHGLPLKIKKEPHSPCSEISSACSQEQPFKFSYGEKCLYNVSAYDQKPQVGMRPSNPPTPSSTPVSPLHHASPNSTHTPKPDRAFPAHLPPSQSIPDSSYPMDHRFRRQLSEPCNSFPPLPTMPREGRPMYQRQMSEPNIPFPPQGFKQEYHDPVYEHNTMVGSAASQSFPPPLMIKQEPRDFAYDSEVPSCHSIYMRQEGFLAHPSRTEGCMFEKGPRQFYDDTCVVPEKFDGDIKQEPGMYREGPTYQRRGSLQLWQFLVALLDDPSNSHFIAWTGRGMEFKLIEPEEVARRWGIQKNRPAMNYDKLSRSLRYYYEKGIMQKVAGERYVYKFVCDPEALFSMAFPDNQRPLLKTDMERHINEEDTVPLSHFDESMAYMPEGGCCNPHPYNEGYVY
HSF1, sequence (Q00613 whole entry): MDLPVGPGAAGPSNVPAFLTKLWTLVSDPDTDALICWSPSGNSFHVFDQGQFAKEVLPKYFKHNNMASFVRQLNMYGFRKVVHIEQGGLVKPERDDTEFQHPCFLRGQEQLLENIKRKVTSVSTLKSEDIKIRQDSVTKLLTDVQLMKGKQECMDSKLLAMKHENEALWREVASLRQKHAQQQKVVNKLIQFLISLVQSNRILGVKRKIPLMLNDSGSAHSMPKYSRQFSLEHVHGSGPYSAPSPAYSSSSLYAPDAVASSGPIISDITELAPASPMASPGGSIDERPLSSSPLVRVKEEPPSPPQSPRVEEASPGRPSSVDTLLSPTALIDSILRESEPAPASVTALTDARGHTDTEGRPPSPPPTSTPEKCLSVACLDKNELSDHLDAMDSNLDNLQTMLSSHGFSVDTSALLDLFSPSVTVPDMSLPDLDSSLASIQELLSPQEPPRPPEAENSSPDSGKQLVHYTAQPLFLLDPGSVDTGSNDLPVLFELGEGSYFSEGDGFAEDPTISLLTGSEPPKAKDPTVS

Q: What does the source list for CTCTAA?
A: binding signal [1]: 1.29 fold enrichment (6-mer frequency, TF over GST control); binding signal [2]: 1.37 fold enrichment (6-mer frequency, TF over GST control); binding signal [3]: 1.49 fold enrichment (6-mer frequency, TF over GST control); binding signal [4]: 1.6 fold enrichment (6-mer frequency, TF over GST control); binding signal [5]: 1.31 fold enrichment (6-mer frequency, TF over GST control); binding signal [6]: 1.22 fold enrichment (6-mer frequency, TF over GST control); binding signal [7]: 1.37 fold enrichment (6-mer frequency, TF over GST control); binding signal [8]: 1.5 fold enrichment (6-mer frequency, TF over GST control); binding signal [9]: 2 fold enrichment (6-mer frequency, TF over GST control); binding signal [10]: 1.32 fold enrichment (6-mer frequency, TF over GST control); binding signal [11]: 1.44 fold enrichment (6-mer frequency, TF over GST control); binding signal [12]: 1.37 fold enrichment (6-mer frequency, TF over GST control); binding signal [13]: 1.32 fold enrichment (6-mer frequency, TF over GST control); binding signal [14]: 1.19 fold enrichment (6-mer frequency, TF over GST control); binding signal [15]: 1.27 fold enrichment (6-mer frequency, TF over GST control); binding signal [16]: 1.34 fold enrichment (6-mer frequency, TF over GST control); binding signal [17]: 1.24 fold enrichment (6-mer frequency, TF over GST control); binding signal [18]: 1.26 fold enrichment (6-mer frequency, TF over GST control)
